Shown are actives, neighbours in structure and some others; about 2.1% of the full set was active somewhere.
Abeta yeast res – compounds reversing amyloid beta toxicity in yeast; yeast expressing A-beta42, growth rescue, OD600, 48 h; response scale: 0% DMSO, 100% iron-clioquinol control; Potency, µM (highest dose often 46.1 µM), usual class: activators; hit rate 0.063% among 410,000; further: nearly all actives have a fitted effect of over 55% in size
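Yeast A-beta toxicity model in growth medium with pinned compounds, 48 h at 30 C; growth read as absorbance at 600 nm. Normalized to FeCl3/clioquinol equimolar mix (positive) and DMSO (negative).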
FUS yeast rescue – suppressors of FUS proteinopathy in yeast | hit rate 0.24% among 390,000 | Potency, µM (top dose mostly 76.6 µM), most hits filed as activators | S. cerevisiae FUS-expressing, growth rescue, OD600, 24 h;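 further: plate controls were DMSO vehicle for no effect and reference control for full effect; nearly all actives have a fitted effect of over 55% in size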
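Galactose (2%) drives FUS expression in yeast precultured in raffinose; seeding density OD 0.005. Test compounds incubated 24hr at 30C and 99% humidity before absorbance at 600 nm was measured.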
TDP-43 yeast inh – inhibitors of TDP-43 toxicity in yeast. TDP-43 expressing yeast growth rescue, BacTiter-Glo, 24 h. Potency, µM (series often up to 46.1 µM), for inactives: at the highest dose growth rescue (activation), actives largely listed as activators. hit rate 1.8% among 410,000; further: % of control where 0% means no effect; nearly all actives have a fitted effect of over 50% in size
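Yeast expressing TDP-43 (pregrown in raffinose, seeded at OD600=0.02 in galactose medium) exposed to compounds 24 hr at 30 deg C. Growth read by BacTiter-Glo luminescence; rescue of toxicity appears as increased signal.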
aSyn rescue – inhibitors of alpha-synuclein toxicity in yeast. Yeast expressing alpha-synuclein, growth rescue, BacTiter-Glo, 24 h. Potency, µM (highest dose often 46.1 µM), for inactives: at the highest dose growth rescue (activation), usual class: activators. hit rate 0.14% among 370,000; further: % of control where 0% means no effect; nearly all actives have a fitted effect of over 65% in size
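Galactose-induced alpha-syn yeast (OD600=0.02, raffinose-pregrown) + pinned cpd, 24 hr, 30 deg C; growth by BacTiter-Glo luminescence. Growth restoration scores as activation.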
Numbers without * were called inactive; i = inactive; ? = inconclusive; / = no result shown; [ ] = remark or other dose. The call rests on the fitted dose curve; in most records, active means well fitted curve in the direction sought with a large enough effect; inconclusive means small, poorly fitted or top-dose-only effect, or another doubt; inactive means no such curve, though single readings can be large; an effect the other way counts as inactive or inconclusive. Potency means the concentration at half of the fitted maximal effect.

SMILES	Abeta yeast res	FUS yeast rescue	TDP-43 yeast inh	aSyn rescue
C/C=C/C=C/C(=O)N1CC[C@]23c4ccccc4N[C@H]4N(C)c5cccc6c5[C@]42CCN([C@H]6C2OC2(C)C)[C@H]13 (stereo partly specified)	?	16µM*	12%	8%
COCCn1c(SCc2ccc(OC)c(F)c2)nc2ccccc2c1=O	i	i	?	2%
COc1ccc(CCNc2nccn(-c3ccc(C)c(C)c3)c2=O)cc1OC	i	i	0%	/
O=C(/C=C/c1cccc(Br)c1)c1ccc2c(c1)OCO2	i	i	11µM*	-12%
COc1ccc(-c2noc(N3CCC(C(=O)N(C)c4ccccc4)CC3)n2)cc1	i	i	16µM*	2%
O=C1C(=O)C(c2ccc(O)cc2O)Oc2cc(O)cc(O)c21 (stereo unspecified)	/	/	/	1%
CC(C)Oc1cc(F)ccc1-c1cc(C(=O)NCC2CCCCC2)[nH]n1	i	?	18µM*	-22%
COc1ccc(-n2cc(-c3ccccc3)c3c(NC4CCCC4)ncnc32)cc1	i	i	22µM*	/
CCOC(=O)[C@H]1[C@H]2COc3ccc(Cl)cc3[C@@H]2N2C(=O)c3cc(Br)ccc3NC(=O)[C@@]12C	?	?	?	4%
CN(C)c1nc(C(=O)Nc2ccccc2)nc(N(C)C)n1	i	i	7%	0%
COc1ccc(/C=C/C(=O)OCC(=O)NCCCc2ccccc2)cc1OC	i	i	35µM*	1%
S=C(Nc1ccccc1)OC1CCC12CCC(c1ccccc1)CC2 (stereo unspecified)	/	i	/	/
N/C(=N\OC(=O)CCCOc1ccccc1)c1ccccc1	i	i	25µM*	1%
Cc1ccc(-n2cc3c(-c4cccc(Br)c4)nnc(C)c3n2)cc1	i	?	?	0%
Cc1onc(-c2c(F)cccc2Cl)c1C(=O)c1ccccc1O	i	i	-30%	15%
Cc1cccc(NS(=O)(=O)c2ccc(C(=O)N3CCN(c4ccccc4O)CC3)cc2)c1C	i	32µM*	15%	0%
CC(=O)Nc1cccc(Oc2nc(NC(C)C)nc3cc(-c4ccccc4)sc23)c1	i	?	25µM*	1%
CCC1CCc2sc(C(=O)N(C)CC(=O)Nc3ccc(OC)cc3)cc2C1 (stereo unspecified)	i	i	11µM*	24%
CC(C)c1ccc(CC(=O)N2CCC2(C)C(=O)Nc2cnc3ccccc3c2)cc1 (stereo unspecified)	i	i	?	6%
N#CCCSc1nc(N2CCOCC2)c2c(c1C#N)CCCC2	i	i	18µM*	15%
CCOC(=O)Cc1ccc(NC(=O)N2CC(C)Oc3ccc(Cl)cc32)cc1 (stereo unspecified)	i	i	-11%	/
O=C(COC(=O)c1ccccc1O)NCC1COc2ccccc2O1 (stereo unspecified)	i	/	16%	11%
CCOC(=O)C1=C(C)NC(C)=C(C(=O)OCC)C1c1c(F)c(F)c(F)c(F)c1F	/	/	/	-86%
COc1cccc(-c2nc(NCc3cccnc3)c3ccccc3n2)c1O	i	i	4%	2%
Cc1ccc(CNS(=O)(=O)c2ccc(Cl)s2)cc1	i	i	13µM*	9%
SMILES	Abeta yeast res	FUS yeast rescue	TDP-43 yeast inh	aSyn rescue
Cc1cc(Cl)ccc1C1=CC(=O)C[C@H](c2ccc(F)cc2)C1	i	i	14µM*	-10%
C=CCOC(=O)N[C@H](c1ccc(-c2ccccc2)cc1)[C@H](C)/C=C/CC(=O)OC	/	i	/	/
CCN(CC)c1nc(NC2CCN(C)CC2)c2cc(OC)c(OC)cc2n1	/	/	/	-1%
Cc1ccc(OCc2nc(C#N)c(NCc3ccc4c(c3)OCO4)o2)cc1	i	i	11µM*	7%
CC(=O)Nc1cc(-c2ccccc2)cn2c(-c3ccc(F)c(Cl)c3)cnc12	i	?	?	-17%
CCSc1nc(-c2ccc(OC)cc2)cc(-c2ccccc2)c1C#N	i	i	-21%	14%
Cc1ccc(-c2ccc(=O)[nH]n2)cc1	i	i	?	0%
Cc1ccc(C(=O)C2=C(O)C(=O)N(Cc3cccnc3)C2c2ccc(Cl)cc2)o1 (stereo unspecified)	i	28µM*	-14%	-18%
CCC(c1nnnn1Cc1ccccc1)N(Cc1ccccc1)Cc1cc2cc(C)ccc2[nH]c1=O (stereo unspecified)	/	/	/	7%
Clc1cccc(N2CCN(Cc3nnc(-c4ccccc4)o3)CC2)c1	i	i	11µM*	8%
CS(=O)(=O)c1ncc(Cl)c(C(=O)N2CCN(c3cccc(Cl)c3)CC2)n1	i	i	13µM*	9%
Cc1csc(NC(=O)CCc2c(C)nc3cc(-c4ccc(Cl)cc4)nn3c2C)n1	i	i	29%	8%
Cc1cc(C(=O)CN2C(=O)C3CC=CCC3C2=O)c(C)n1-c1ccccc1 (stereo unspecified)	i	32µM*	-39%	?
CCN(Cc1ccccc1)c1ncnc2c1cnn2-c1ccc(F)cc1	i	i	25µM*	/
Cc1cccc(/C(N)=N/OC(=O)c2ccco2)c1	i	i	22µM*	-38%
CCN1CCCC1CN(Cc1cc2cc(C)ccc2[nH]c1=O)C(=O)Nc1ccccc1OC (stereo unspecified)	i	22µM*	-6%	-1%
CC1CCN(C(=O)c2ccc(NC3=C(Cl)C(=O)N(Cc4ccccc4)C3=O)cc2)CC1	i	i	16%	?
O=C(c1ccccc1C(F)(F)F)N1CCC(Oc2cccnc2)CC1	/	i	/	/
O=S(=O)(Nc1cccc(C(F)(F)F)c1)c1ccc(-c2cnc(C3CC3)o2)cc1	i	i	25µM*	/
Nc1nc(SCc2ccccc2)ns1	i	i	30%	0%
COC(=O)[C@]12C[C@H](CC(=O)NCCCCc3ccccc3)C(=O)N(Cc3ccc(Cl)cc3Cl)C1=C[C@H](C(C)(C)C)O[C@@H]2C	/	i	/	/
CCCOc1ccc(CNC(=S)Nc2ccccc2)cc1Cl	11µM*	i	?	-8%
COc1ccc(OC)c(-c2csc(NC(=O)Cc3ccccc3)n2)c1	i	i	?	-6%
O=S(=O)(c1ccccc1)n1nc(-c2ccco2)nc1NCc1ccccc1	i	i	0%	/
CC(=O)c1cccc(NC(=O)c2ccccc2N(C)S(=O)(=O)c2ccc(C)cc2)c1	i	i	4%	9%
Cc1ccc(CNc2nc(C)nc3sc4c(c23)CCC4)cc1	i	i	-6%	0%
CC(CNC(=O)c1ccc(Cn2c(=O)c3cccn3c3cccnc32)cc1)c1ccccc1 (stereo unspecified)	i	i	?	/
COc1ccc(NC(=O)C(c2ccc(C)cc2)N(C)C(=O)Cc2cccs2)cc1 (stereo unspecified)	?	i	13µM*	12%
